# This is part of a sample that, as a whole, favours compounds with a hit. Of some 83,000 tested, about 20% had one in any assay.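 Percent growth is the endpoint: 0 to 100 indicates growth inhibition (40 means 60% inhibition), 0 means no net growth, and negative values indicate cell death.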 Unmarked numbers belong to inactive results. Calls of active or inactive are those of the source. How the source made its calls: active means growth percent below 10; inactive means the rest.
# System: MDA-MB-468 breast
# Test: NCI-60 one-dose screen, 48 h (100 = growth as untreated, 0 = no growth, -100 = all killed)
# Conditions: 10 µM unless noted
row,SMILES,growth
1,O=C(Nc1ccc(F)cc1)c1cc2cc(Nc3nc(-c4ccccc4)nc4ccccc34)ccc2oc1=O,111%
2,COC(=O)c1cccc(NC2=C(Cl)C(=O)C(C)=C(C)C2=O)c1,-62% (active)
3,CCCC(=O)CC(C)=O.CCCC(=O)CC(C)=O.[Cu],107%
4,CNC(=O)c1cc(Oc2ccc3c(c2)sc2nc(-c4ccc(NC(=O)[C@@H](NC(=O)OC)C(C)C)cc4)cn23)ccn1,28.4%
5,O=C(Nc1ccccc1)P(=O)(O)c1ccccc1,94.3%
6,COc1ccc(OCC(=O)Nc2ccc(-c3nc4ccccc4s3)cc2C)cc1,7.38% (active)
7,COC(=O)CC(=O)C(=O)OC,95.3%
8,Clc1ccc(N/N=C(/c2ccccc2)c2ccccn2)nc1,4.13% (active)
9,C[C@]12CC[C@@H]3c4ccc(O)cc4CC[C@H]3[C@@H]1CC[C@@H]2NS(=O)(=O)c1ccc(C(F)(F)F)cc1,53%
10,O=C(N/N=C\c1c(O)ccc2ccccc12)C1CC1,11.8%
11,COc1ccc(NC(=O)/C(=C/N2C(=O)/C(=C/c3ccc(OC)c(OC)c3)NC2=S)C(C)=O)cc1,40.1%
12,O=S1SC(c2ccccc2)=NN1c1cc(F)cc(F)c1 (stereo not given),44.4%
13,COc1ccc2c(c1)c(-c1nn3cc(-c4ccncc4)nc3s1)cn2C,79.3%
14,CSc1ccc(N=C=C(c2ccccc2)c2ccccc2)cc1,97.1%
15,N=C(N)c1ccc(-c2ccc(-c3cc(Cl)cc(Cl)c3)o2)nc1,-73.9% (active)
16,COc1ccc(-c2nc3c(c(C)nn3-c3ccc(F)cc3)c(=O)[nH]2)cc1,88.9%
17,COc1ccc(C2CC(=O)Nc3c2c(C)nn3-c2nc3ccccc3[nH]2)cc1 (stereo not given),101%
18,CC(C)(O)c1cncc(-c2ccc3ncnc(N4CCc5cc(F)c(Cl)cc54)c3c2)c1,-36% (active)

row,SMILES,growth
1,CC(C)OCC(CCl)OC(=O)Nc1ccccc1 (stereo not given),112%
2,CCOCCNc1ccc(S(=O)(=O)c2ccc(N)cc2)cc1N,95.9%
3,CCN(CC)CCNc1ccc(C)c2sc3cc(C)ccc3c(=O)c12,66.5%
4,O=S(=O)(CCN1CCOCC1)Nc1cncc(-c2ccc3ncnc(Nc4ccc(F)c(Cl)c4)c3c2)c1,-23.1% (active)
5,COc1cc(CNS(=O)(=O)c2ccc(C)cc2)ccc1OCc1cn(-c2ccc(Br)cc2)nn1,95.5%
6,CCC1=CCC[C@@]2(C)CCC[C@@]3(C)CCCC(C)(C)[C@]1([O-])[O+]32,94.5%
7,c1ccc(CNc2ccc3nc(CCC4CCCCC4)[nH]c3c2)cc1,43%
8,COc1cc(/C=C2\CCC/C(=C\c3ccc(OCC4CO4)c(OC)c3)C2=O)ccc1OCC1CO1 (stereo not given),20.1%
9,C=C[C@@]1(C)CC(=O)[C@@H](C(C)(C)c2cn(C)c3ccc(Br)cc23)C[C@@H]1O[Si](C)(C)C(C)(C)C,100%
10,CC(=O)N[C@H](C(=O)N[C@@H](CCCNC(=N)N)C(=O)N[C@@H](CCCCN)C(=O)N[C@@H](CCCNC(=N)N)C(=O)N[C@]1(C)CCCCCC/C=C\CCC[C@@](C)(C(=O)N[C@@H](CCCNC(=N)N)C(=O)N[C@@H](CCC(=O)O)C(=O)N[C@@H](CC(C)C)C(=O)N[C@H](C(=O)N[C@@H](CCC(=O)O)C(N)=O)C(C)C)NC(=O)[C@H](CCC(N)=O)NC(=O)[C@H](CC(C)C)NC(=O)[C@H](CC(C)C)NC(=O)[C@H](CCCNC(=N)N)NC(=O)[C@H](CCCNC(=N)N)NC(=O)[C@H](CC(C)C)NC1=O)C(C)C,20.5%
11,O=c1cc(CNc2cc(F)cc(F)c2)c2ccc(I)cc2[nH]1,19%
12,Cc1ccc2c(n1)C(=O)C(Cl)=C(Nc1cccc(C(C)C)c1)C2=O,-9.52% (active)
13,CCc1ccc(Cc2cnc(NC(=O)c3cc(C)oc3C)s2)cc1,9.5% (active)
14,NCCNC(=O)c1cccc(COc2ccccc2NC(=O)c2cc(Cl)c(Cl)[nH]2)c1,96%
15,Cn1nccc1Nc1nccc(-c2ccn([C@H](CO)c3ccc(Cl)c(F)c3)c(=O)c2)n1,129%
16,COc1ccc(Cl)cc1NC(=O)C(Br)C(Br)C(=O)O (stereo not given),-79% (active)
17,Cc1nn(-c2ccc(Br)cc2)c2nc(CCl)[nH]c(=O)c12,94%
